Test results as given in PubChem BioAssay (NCATS).
“And” between values parts separate entries of the source, which are not always exact repeats. Identical values can stand only once. Results filed as inconclusive are left out. Some compounds were tested as several samples or in several runs, with calls that do not always agree. The source made the active and inactive calls. Calls follow the shape of the dose curve; as a rule, active = well fitted inhibition curve with a large enough effect in the signal ratio, with a control signal flat (not every such curve was filed as active); inconclusive = small, poorly fitted or top-dose-only effect, or effect the other way, or a change in a side signal; inactive = flat fitted curve, though single readings scatter; the % refers to the signal ratio.

These compounds were tested against Peroxisome proliferator-activated receptor gamma (Homo sapiens) (UniProt P37231) (assay: qHTS assay for small molecule antagonists of peroxisome proliferator-activated receptor gamma signaling (AID 588537; as to activity, negative = inhibition: % of control where 0% means no effect)). Details: HEK293 PPARg-UAS-bla, beta-lactamase ratio, antagonist mode; series mostly up to 76.8 µM; activity, negative = inhibition: at the top concentration.
Peroxisome proliferator-activated receptor gamma (Homo sapiens), sequence (P37231 whole entry, looked up): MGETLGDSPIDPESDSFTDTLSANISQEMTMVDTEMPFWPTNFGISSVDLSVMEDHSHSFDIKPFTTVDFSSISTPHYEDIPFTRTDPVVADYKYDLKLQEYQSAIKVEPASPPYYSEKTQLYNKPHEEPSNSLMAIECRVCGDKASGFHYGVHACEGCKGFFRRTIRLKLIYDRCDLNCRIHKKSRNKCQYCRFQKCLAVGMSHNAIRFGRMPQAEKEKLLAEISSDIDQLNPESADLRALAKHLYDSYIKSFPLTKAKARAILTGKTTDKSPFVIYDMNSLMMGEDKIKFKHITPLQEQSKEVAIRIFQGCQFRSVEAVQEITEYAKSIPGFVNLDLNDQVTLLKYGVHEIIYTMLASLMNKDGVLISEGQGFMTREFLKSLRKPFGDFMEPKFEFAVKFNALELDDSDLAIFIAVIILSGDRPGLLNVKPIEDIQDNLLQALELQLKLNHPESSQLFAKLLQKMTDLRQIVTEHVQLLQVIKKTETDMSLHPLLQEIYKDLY
Excerpt: NIH Chemical Genomics Center [NCGC]
U.S. Environmental Protection Agency [EPA]
National Institutes of Environmental Health Sciences [NIEHS]
National Toxicology Program [NTP]
The Peroxisome proliferator-activated receptors (PPARs) are lipid-activated transcription factors of the nuclear receptor superfamily with three distinct subtypes namely PPAR alpha, PPAR delta (also called PPAR beta) and PPAR gamma. All these subtypes heterodimerizes with Retinoid X receptor (RXR) and these heterodimers regulate transcription of various genes. PPAR-gamma (glitazone receptor) ligands have been used in the treatment of type 2 diabetes and dyslipidaemia. It is involved in the regulation of glucose and lipid metabolism. PPAR-gamma activates certain genes like Paraoxonase 1 which is responsible for hydrolyzing organophosphates. PPAR-gamma ligands may also be therapeutically important in the treatment of coronary artery disease, obesity and cancer and atherosclerosis.
NCGC Assay Protocol Summary
Using a beta-lactamase reporter-gene under control of Peroxisome Proliferator-Activated-gamma (PPAR-gamma) response element, a cell-based assay [GeneBLAzer PPAR-gamma-UAS-bla assay developed by Invitrogen] was used to measure PPAR-gamma ligands signaling. GeneBLAzer PPAR-gamma-UAS-bla-HEK293 cells were used with assay medium containing 1% charcoal/dextran treated FBS. The assay was performed in clear bottom black Greiner 1536-well plates. Library compounds were measured for their ability to inhibit the reporter gene activity. Compounds were screened in a titration series in 1536-well format. The fluorescence intensity (405 nm excitation, 460/530 nm emission) was measured using an EnVision plate reader. Data was normalized relative to Rosiglitazone control (50 nM, 100%), and DMSO only wells (basal, 0%). Concentration-response titration points for each compound were fitted to the Hill equation yielding concentrations of half-maximal inhibition (IC50) and maximal response (efficacy) values.
qHTS protocol for PPAR-gamma beta-lactamase assay in antagonist mode
[Step] [Parameter] [Value] [Description]
1. Reagent; 5 uL; 3000 cells/well
2. Incubation; 37 C for 6-6.5 hrs
4. Controls (GW9662, PPAR-gamma antagonist); 23 nL,
5. Agonist (Stimulator); 1uL; Rosiglitazone at 50 nM (final) concentration
6. Incubation; 37 C for 16 hrs
7. Detection reagent; 1 uL of CCF4-dye
8. Incubation; RT for 2 hrs
9. Detection; Fluorescence; Envision plate reader
`COc1ccc2c(c1OC)C(=O)OC2C1c2cc3c(cc2CCN1C)OCO3` (configuration not stated) was tested, and the “activity, negative = inhibition” value was 3.64% (inactive). In the case of `O=C1C=CC(=O)C=C1`, the “activity, negative = inhibition” value is reported as -4.11% (inactive). `ClC1C(Cl)C(Cl)C(Cl)C(Cl)C1Cl` (configuration not stated) was tested, and the “activity, negative = inhibition” value was -4.67% (inactive). `[O]=[Cd]` was tested, and the “activity, negative = inhibition” value was 2% (inactive). In the case of `C[C@H]1CC[C@@H]2[C@@H](C)[C@H]3[C@H](C[C@H]4[C@@H]5CC=C6CC(O[C@@H]7O[C@H](CO)[C@H](O)[C@H](O[C@@H]8O[C@H](CO)[C@@H](O)[C@H](O)[C@H]8O)[C@H]7O[C@H]7O[C@@H](C)[C@H](O)[C@@H](O)[C@H]7O)CC[C@]6(C)[C@H]5CC[C@]34C)N2C1` (some centres not stated), the “activity, negative = inhibition” value is reported as -6.8% (inactive). With `COC1=CC(=O)O[C@@H](/C=C/c2ccccc2)C1` the “activity, negative = inhibition” value was 4.79% (inactive). For `O=C1CCO1`, the “activity, negative = inhibition” value was 2.89% (inactive). For `CC(C)(C)c1cc(O)ccc1O`, the Potency was “inactive and 44.7 µM (active)”. With `O=c1[nH]c(=O)n(Cl)c(=O)n1Cl` the “activity, negative = inhibition” value was 14.6% (inactive). In the case of `O=C(O)C(Cl)(Cl)Cl`, the Potency is reported as “inactive”. With `CCOC(=O)c1ccccc1C(=O)OCC` the Potency was “inactive”. In the case of `ClC=C(Cl)Cl`, the “activity, negative = inhibition” value is reported as 5.7% (inactive). In the case of `N#CN`, the “activity, negative = inhibition” value is reported as 3.84% (inactive). `O=[N+]([O-])c1ccccc1` was tested, and the Potency was “inactive”. `Oc1cc(Cl)c(Cl)cc1Cl` was tested, and the “activity, negative = inhibition” value was 0.326% (inactive). `O=C1C[C@@H]2OCC=C3CN4CC[C@]56c7ccccc7N1[C@H]5[C@H]2[C@H]3C[C@H]46` was tested, and the “activity, negative = inhibition” value was 11.9% (inactive). For `CCCSP(=O)(OCC)SCCC`, the “activity, negative = inhibition” value was -10.1% (inactive). With `O=C(O)c1cc[c]([Hg][Cl])cc1` the “activity, negative = inhibition” value was 15.7% (inactive). For `O=[N+]([O-])C(Br)(CO)CO`, the “activity, negative = inhibition” value was 9.82% (inactive). In the case of `COCC(C)N(C(=O)CCl)c1c(C)csc1C` (configuration not stated), the Potency is reported as 39.8 µM (active). In the case of `ClCC1CO1` (configuration not stated), the “activity, negative = inhibition” value is reported as 1.53% (inactive). With `CC(C)CCON=O` the “activity, negative = inhibition” value was 7.72% (inactive). With `C[C@H]1CCC[C@H](O)CCCCCc2cc(O)cc(O)c2C(=O)O1` the “activity, negative = inhibition” value was -11.5% (inactive). With `O=C/C=C/c1ccccc1` the “activity, negative = inhibition” value was 3.92% (inactive). For `CCCCCCCCOC(=O)c1ccccc1C(=O)OCCCCCCCC`, the “activity, negative = inhibition” value was 6.53% (inactive). In the case of `ClC(Cl)(Cl)Cl`, the Potency is reported as “inactive”. `O=C(NCNC(=O)NC1C(=O)NC(=O)N1CO)NC1C(=O)NC(=O)N1CO` (configuration not stated) was tested, and the “activity, negative = inhibition” value was 4.98% (inactive).
